Data on 39 molecules can be found in PubChem BioAssay (NCATS).

Records with an inconclusive call do not appear. Unmarked numbers belong to inactive results. The call rests on the fitted dose curve; in most records, active means well fitted inhibition curve with a large enough effect; inconclusive means small, poorly fitted or top-dose-only effect; inactive means flat fitted curve, though single readings scatter.
On the % scale 0 is the no-effect control and ±100 the full control effect.

Sequence of Calcium and integrin-binding protein 1 (Homo sapiens) (Q99828 whole entry, looked up): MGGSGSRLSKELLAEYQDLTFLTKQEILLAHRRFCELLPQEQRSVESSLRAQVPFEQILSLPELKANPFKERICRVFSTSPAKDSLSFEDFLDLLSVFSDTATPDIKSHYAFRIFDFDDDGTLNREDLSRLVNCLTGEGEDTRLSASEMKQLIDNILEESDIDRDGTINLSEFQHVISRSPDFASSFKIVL

The test concerns the target Calcium and integrin-binding protein 1 (Homo sapiens) (UniProt Q99828). Briefly: Primary qHTS for Identification of Calcium Integrin Binding Protein 1 (CIB1) Competitor (AID 1508620). Further: top concentration of the series differs between compounds. The note with it: CIB1-GST / FITC-alphaIIb peptide fluorescence polarization; series mostly up to 114 µM; activity change, negative = inhibition: at the top concentration. In short, it runs like this:
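Fluorescence polarization competition: GST-tagged CIB1 (1 uM final) preincubated with compound 15 min at room temperature, then FITC-labelled alphaIIb peptide (100 nM final) added. After 15 min at room temperature, polarization read at Ex 480/Em 540.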
As to `O=C1CC(c2ccccc2)CC2=C1C1(CCCCC1)N=C(Nc1nc3ccccc3o1)N2` (centres undefined), the “activity change, negative = inhibition” value was -0.551%. As for `CC(C)(C)OC(=O)N1CCN(c2ccc(NCc3ccc(-c4ccc(C#N)cc4)o3)cn2)CC1`, the figure is -1.79%; as for `Cn1ccc2cc(-c3ccc4ncnc(NCc5cccnc5)c4c3)ccc21`, -3.03%; as for `CC(C)(C)OC(=O)Cc1nnc(-c2cc3ccccc3[nH]2)o1`, 2.94%. Consider `O=C(Nc1ccccc1)Nc1nc(Nc2cc(F)cc(F)c2)nc(NC2CCCC2)n1`, for which the “activity change, negative = inhibition” value was -1.92%. As for `CCCCC(OC(=O)CNC(=O)c1ccccc1)C(=O)Nc1cc(C(F)(F)F)ccc1Cl` (centres undefined), the figure is 3.67%; as for `CC1=C(C(=O)Nc2nc3ccccc3s2)C(c2nn(C)cc2Cl)N=C(Nc2nc3ccccc3o2)N1` (centres undefined), -1.41%.

`CCc1ccc2oc(=O)cc(CN3CCN(c4ccccc4F)CC3)c2c1`: the “activity change, negative = inhibition” value is 1.55%. As for `Cc1ccc(CNc2ccc(N3CCNCC3=O)cc2)cc1`, the figure is 2.31%. As for `Nc1scc2c(C(=O)O)nn(-c3ccccc3)c(=O)c12`, the figure is -15.9%; as for `O=C(OCC#CCSc1nnc(-c2ccc3ccccc3c2)o1)c1cccc(F)c1`, 5.06%. Take `COc1cncc(NC(=O)c2cccs2)c1`: the “activity change, negative = inhibition” value is -19.3%. As for `COc1cc(O)c(C(CC(=O)N2CCC[C@@H](C)C2)c2ccc3c(c2)OCO3)c(OC)c1` (some centres undefined), the figure is 1.86% [at 228 µM]. As for `N#Cc1nc(Nc2ccccc2)nc(NC2CCCC2)n1`, the figure is -2.22%; as for `Cc1cc2c(s1)c1cnn(Cc3cc(F)c(F)cc3F)c(=O)c1n2C`, 4.26%. As for `Cc1cc2c(s1)c1cnn(Cc3cccc(Br)c3)c(=O)c1n2C`, the figure is 9.57%; as for `CC(C)(C)OC(=O)N1CCN(c2cnc(NCc3ccc(-c4ccc(C#N)cc4)o3)nc2)CC1`, -14%. As for `O=C(CN1C(=O)CC(c2ccco2)Sc2ccccc21)Nc1ccccc1F` (centres undefined), the “activity change, negative = inhibition” value is -4.31%. As to `Cc1ccc(C2N=C(Nc3nc4ccccc4o3)NC3=C2C(=O)CCC3)cc1` (centres undefined), the “activity change, negative = inhibition” value is -2.38%.

Consider `O=C1CCc2cc(S(=O)(=O)Nc3ccc(Cl)c(Cl)c3)ccc2N1`, for which the “activity change, negative = inhibition” value was -11.3%. As for `COc1ccc(-c2nnc3n2N=C(c2ccccc2OC)CS3)cc1`, the figure is -2.62%; as for `O=C(/C=C/c1cccc(Cl)c1)Nc1cccc([S+](=O)([O-])Nc2ccccc2F)c1`, 18.9%; as for `O=C(O)c1ccc(S(=O)(=O)N[C@H](Cc2ccc([N+](=O)[O-])cc2)C(=O)O)cc1`, 0.618%. As for `CC(C)CN1CCN(C(=O)COC(=O)c2ccc(S(C)(=O)=O)c([N+](=O)[O-])c2)CC1`, the figure is -5.27%. As for `COc1cccc(-c2ccc3ncnc(NCc4ccc5c(c4)OCO5)c3c2)c1`, the figure is 3.55%. Take `CN(Cc1ccc(-c2ccccc2)cc1)c1nc(-c2ccccc2C(F)(F)F)nc2ccccc12`: the “activity change, negative = inhibition” value was 2.07%. As for `Cc1noc(Nc2sc3c(c2-c2nc4ccccc4s2)CCNC3)n1`, the figure is 2.87%; as for `O=S(=O)(NCCCCNS(=O)(=O)c1c(F)cccc1F)c1ccc2c(c1)OCCO2`, -5.32%; as for `Cc1ccc(OCCn2c(CCNC(=O)c3cccs3)nc3ccccc32)cc1`, 0.657%. As for `Cc1cc(C)nc(NC(=S)N2CCN(c3cncs3)CC2)c1`, the figure is -11.2%.

As to `NC(=O)c1c(NC(=O)c2ccco2)sc2c1CCCC2`, the “activity change, negative = inhibition” value is -9.04%. As for `O=C(COC(=O)CNC(=O)C1CCCCC1)Nc1ccccc1Cl`, the figure is 4.11%; as for `CC(=O)Nc1sc2c(c1-c1cccc(N(C)C)c1)CCNC2`, 2.47%; as for `CC(Nc1nc(-c2ccccc2C(F)(F)F)nc2ccccc12)c1ccc(-c2cccc(C(F)(F)F)c2)cc1` (centres undefined), 4.58%. As for `Fc1ccc(Nc2cc(-c3ccccc3)nc(-c3ccncc3)n2)cc1F`, the figure is 5.17%.

Turning to `CC(C)c1ccccc1-c1ncc(F)c(NCC2CCN(c3cccnc3)CC2)n1`, the “activity change, negative = inhibition” value is -2.72%.

On to `O=c1c2ccccc2nc2sc(NCc3ccc(Cc4ccccc4)cc3)nn12`, for which the “activity change, negative = inhibition” value was 2.75%. As for `NC(=O)C1CCN(c2nc(-c3ccc(F)cc3)cs2)CC1`, the figure is 10.7%; as for `N#Cc1cc(NC(=O)Nc2nnc(-c3ccncc3)s2)ccc1Br`, -2.24%.
